Holding throughout (assay): protein-binding microarray (PBM); PBM: ~300 nM protein, 6 mM HEPES pH 7.8, 80 mM KCl, 0.5 mM EDTA, 0.5 mM EGTA, 6% glycerol, 35 ng/ul poly-dIdC, 1% milk, 1 h, room temperature; Ap Aiptasia and Nv Nematostella (sea anemones) / Co Capsaspora / Aq Amphimedon (sponge) / Dm Drosophila / Hu human; RHD is the Rel homology domain; high values mean tight binding
Settings in all cases: dsDNA, one strand shown

For assay [1], the target named is T1, GST-Ap-NF-kB RHD (Exaiptasia pallida (Aiptasia), UniProt A0A913YAJ5 2-422).
T1 sequence: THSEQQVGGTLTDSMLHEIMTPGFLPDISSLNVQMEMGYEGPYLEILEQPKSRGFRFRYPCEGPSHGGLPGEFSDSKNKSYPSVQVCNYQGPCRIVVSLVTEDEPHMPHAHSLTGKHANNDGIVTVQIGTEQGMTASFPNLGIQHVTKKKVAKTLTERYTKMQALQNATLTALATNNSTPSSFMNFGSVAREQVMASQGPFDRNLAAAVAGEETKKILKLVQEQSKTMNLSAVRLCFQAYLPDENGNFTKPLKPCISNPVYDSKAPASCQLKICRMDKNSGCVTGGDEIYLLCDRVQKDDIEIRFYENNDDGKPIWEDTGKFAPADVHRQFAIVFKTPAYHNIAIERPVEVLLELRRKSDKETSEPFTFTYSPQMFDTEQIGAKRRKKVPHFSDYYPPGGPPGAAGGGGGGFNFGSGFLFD

Assay [2] deals with T2, GST-Nv-NF-kB (Cys allele) (Nematostella vectensis, UniProt E5G601 2-411).
T2 sequence: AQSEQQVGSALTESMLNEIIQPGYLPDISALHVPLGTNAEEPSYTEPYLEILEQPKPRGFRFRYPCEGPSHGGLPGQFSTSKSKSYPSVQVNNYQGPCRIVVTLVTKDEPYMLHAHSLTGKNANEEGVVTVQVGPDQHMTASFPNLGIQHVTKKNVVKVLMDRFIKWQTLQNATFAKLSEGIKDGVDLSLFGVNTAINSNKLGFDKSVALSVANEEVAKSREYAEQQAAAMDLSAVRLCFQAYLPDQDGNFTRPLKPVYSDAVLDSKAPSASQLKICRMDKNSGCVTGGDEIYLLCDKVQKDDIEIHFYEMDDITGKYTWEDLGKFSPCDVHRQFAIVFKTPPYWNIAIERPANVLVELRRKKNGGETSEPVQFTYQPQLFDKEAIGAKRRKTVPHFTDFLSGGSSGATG

In assay [3] the target is T3, GST-Nv-NF-kB (Ser allele) (Nematostella vectensis, UniProt A7UNT2 2-411).
T3 sequence: T2 sequence with Q21R, C66S, S207N, E215Q, V217A, E225K, A268E, D399E

For assay [4], the target named is T4, GST-Co-NF-kB (Capsaspora owczarzaki, UniProt F1ARL5 200-546).
T4 sequence: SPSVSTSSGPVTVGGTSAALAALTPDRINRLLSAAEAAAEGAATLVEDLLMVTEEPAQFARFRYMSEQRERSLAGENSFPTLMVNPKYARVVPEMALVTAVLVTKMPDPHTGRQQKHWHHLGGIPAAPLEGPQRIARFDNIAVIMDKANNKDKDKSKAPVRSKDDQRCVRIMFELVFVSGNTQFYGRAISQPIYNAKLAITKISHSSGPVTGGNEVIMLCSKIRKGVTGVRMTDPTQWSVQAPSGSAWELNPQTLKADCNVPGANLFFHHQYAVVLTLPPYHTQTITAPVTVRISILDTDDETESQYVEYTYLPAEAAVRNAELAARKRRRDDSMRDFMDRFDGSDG

In assay [5] the target is T5, GST-Dm-Relish (Drosophila melanogaster, UniProt Q94527 99-473).
T5 sequence: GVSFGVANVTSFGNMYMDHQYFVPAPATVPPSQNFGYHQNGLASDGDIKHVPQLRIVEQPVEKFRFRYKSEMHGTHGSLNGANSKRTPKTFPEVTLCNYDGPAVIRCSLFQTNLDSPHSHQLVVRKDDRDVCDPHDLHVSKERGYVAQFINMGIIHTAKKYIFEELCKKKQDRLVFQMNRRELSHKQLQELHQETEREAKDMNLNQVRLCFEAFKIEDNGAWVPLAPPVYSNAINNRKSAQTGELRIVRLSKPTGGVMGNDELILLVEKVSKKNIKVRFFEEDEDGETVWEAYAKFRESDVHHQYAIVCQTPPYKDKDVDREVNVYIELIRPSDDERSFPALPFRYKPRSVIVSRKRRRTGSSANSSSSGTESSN

Assay [6] addresses T6, GST-Aq-NF-kB (Amphimedon queenslandica, UniProt A9Y5G7 2-389).
T6 sequence: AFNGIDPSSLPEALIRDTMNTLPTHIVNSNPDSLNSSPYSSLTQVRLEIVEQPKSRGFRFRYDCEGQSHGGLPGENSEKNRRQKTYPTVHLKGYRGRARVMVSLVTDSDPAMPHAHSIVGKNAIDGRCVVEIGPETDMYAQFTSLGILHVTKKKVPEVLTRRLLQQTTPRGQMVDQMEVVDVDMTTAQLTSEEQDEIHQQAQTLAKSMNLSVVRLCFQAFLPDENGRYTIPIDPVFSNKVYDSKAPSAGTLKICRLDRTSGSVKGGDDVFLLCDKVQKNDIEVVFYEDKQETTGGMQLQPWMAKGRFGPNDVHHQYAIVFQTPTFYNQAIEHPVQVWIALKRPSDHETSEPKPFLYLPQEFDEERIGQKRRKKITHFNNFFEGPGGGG

Assay [7] addresses GST-Hu-p50 (Homo sapiens, UniProt P19838 7-356).

Where a chain is given by its changes, count along the chain named.

GST-Hu-p50, sequence (P19838 7-356): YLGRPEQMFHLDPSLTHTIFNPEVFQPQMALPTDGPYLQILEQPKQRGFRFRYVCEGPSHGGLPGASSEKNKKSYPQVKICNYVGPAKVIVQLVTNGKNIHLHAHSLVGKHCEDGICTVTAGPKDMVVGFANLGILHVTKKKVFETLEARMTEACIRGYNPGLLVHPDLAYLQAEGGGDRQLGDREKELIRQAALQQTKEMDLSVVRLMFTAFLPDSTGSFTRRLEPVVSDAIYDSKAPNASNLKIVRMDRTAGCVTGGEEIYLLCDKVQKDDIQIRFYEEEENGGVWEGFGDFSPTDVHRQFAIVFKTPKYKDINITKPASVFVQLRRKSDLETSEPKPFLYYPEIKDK

As to “CCGATTAACATCAGGAACTCCCATGATGTTAATCGGGTCTTGATTCGCTTGACGCTGCTG”, the binding signal in assay [1] was found to be 2.86 z-score; in assay [2], 2.53 z-score; in assay [3], 1.04 z-score; in assay [4], 1.08 z-score; in assay [5], 4.29 z-score; in assay [6], 3.71 z-score. The same sequence gave a binding signal in assay [7] of 1.95 z-score.

With “CCGATTAACATCAGAGCTCCCCCTGATGTTAATCGGGTCTTGATTCGCTTGACGCTGCTG”, the binding signal was determined as 5.05 z-score in assay [1]; 4.31 z-score in assay [2]; 4.32 z-score in assay [3]; 5.45 z-score in assay [4]; 1.98 z-score in assay [5]; 3.98 z-score in assay [6]. For the same sequence, the binding signal in assay [7] is 4.94 z-score.

As to “CCGATTAACATCAGGGAACTCCCTGATGTTAATCGGGTCTTGATTCGCTTGACGCTGCTG”, the binding signal in assay [1] was found to be 8.33 z-score; in assay [2], 10.6 z-score; in assay [3], 6.92 z-score; in assay [4] it was 3.39 z-score; in assay [5], 9 z-score; in assay [6], 9.76 z-score. In addition, in assay [7], the binding signal came out at 6.16 z-score.

“CCGATTAACATCAGATTTACCCCTGATGTTAATCGGGTCTTGATTCGCTTGACGCTGCTG”: the binding signal in assay [1] was 3.07 z-score; in assay [2], 2.72 z-score; in assay [3], 3.18 z-score; in assay [4], 6.39 z-score; in assay [5], 2.13 z-score; in assay [6], 3.62 z-score. The binding signal in assay [7] is 3.46 z-score.

Consider “CCGATTAACATCAAGGGGGAATCTGATGTTAATCGGGTCTTGATTCGCTTGACGCTGCTG”, for which the binding signal is 8.47 z-score in assay [1]; 8.91 z-score in assay [2]; 9.87 z-score in assay [3]; 8.32 z-score in assay [4]; 6.04 z-score in assay [5]; 6.38 z-score in assay [6]. In assay [7], this sequence yielded a binding signal of 7.36 z-score.

“CCGATTAACATCAGGGGACCACCTGATGTTAATCGGGTCTTGATTCGCTTGACGCTGCTG”: the binding signal was 4.71 z-score in assay [1]; 3.46 z-score in assay [2]; 2.99 z-score in assay [3]; 2.22 z-score in assay [4]; 6.1 z-score in assay [5]; 4.66 z-score in assay [6]. Further, the binding signal in assay [7] worked out at 3.71 z-score.

Regarding “CCGATTAACATCAGTTTTCCCCATGATGTTAATCGGGTCTTGATTCGCTTGACGCTGCTG”, the binding signal in assay [1] was 6.49 z-score; in assay [2], 7.03 z-score; in assay [3] it was 9.09 z-score; in assay [4] it was 9.45 z-score; in assay [5], 3.42 z-score; in assay [6] it was 4.82 z-score. This sequence also yielded a binding signal in assay [7] of 5.76 z-score.

Turning to “CCGATTAACATCAGGGACTTTCATGATGTTAATCGGGTCTTGATTCGCTTGACGCTGCTG”, the binding signal turned out to be 6.28 z-score in assay [1]; 7.24 z-score in assay [2]; 7.09 z-score in assay [3]; 1.04 z-score in assay [4]; 5.59 z-score in assay [5]; 6.22 z-score in assay [6]. In assay [7], this sequence returned a binding signal of 5.49 z-score.

As for “CCGATTAACATCACGGGGAAAACTGATGTTAATCGGGTCTTGATTCGCTTGACGCTGCTG”, the binding signal is 7.27 z-score in assay [1]; 7.6 z-score in assay [2]; 9.43 z-score in assay [3]; 10.2 z-score in assay [4]; 5.68 z-score in assay [5]; 5.55 z-score in assay [6]. Also, the binding signal in assay [7] stood at 5.8 z-score.

Turning to “CCGATTAACATCAAAAAGTCCCGTGATGTTAATCGGGTCTTGATTCGCTTGACGCTGCTG”, the binding signal was found to be 7.34 z-score in assay [1]; 9.76 z-score in assay [2]; 8.57 z-score in assay [3]; 2.47 z-score in assay [4]; 9 z-score in assay [5]; 8.05 z-score in assay [6]. In assay [7], the binding signal worked out at 6.44 z-score.

Take “CCGATTAACATCAGGGGGTACAATGATGTTAATCGGGTCTTGATTCGCTTGACGCTGCTG”: the binding signal in assay [1] came to 4.98 z-score; in assay [2], 3.08 z-score; in assay [3] it was 4.91 z-score; in assay [4], 4.94 z-score; in assay [5], 2.37 z-score; in assay [6], 2.98 z-score. This sequence gave a binding signal in assay [7] of 3.09 z-score.
